The list is not random: actives were taken first. Their share in the collection is about 3.5%.
TEAD-YAP block: TEAD-YAP interaction inhibition | inhibition, % at 9.12 µM | HEK-TIYL cells, TEAD-Gal4/YAP UAS-luciferase luminescence | 640,000 tested, 1.4% active; in the data active means inhibition above about 32%
FBW7 act: human FBW7 E3 ligase activation, primary screen; AlphaScreen FBW7–phospho-cyclin E peptide binding, activator screen; 650,000 tested, 0.13% active; Q969H0; normalized activity (activation), % at 26.1 µM; AID 1259310; in the data active means normalized activity above about 1.9%;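 further: purified mutant Fbw7 with reduced substrate affinity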
GPR151 ag: human GPR151 activation. 650,000 tested, 1% active. PathHunter beta-arrestin GPR151 cells, luminescence. activation, % at 11.2 µM. Q8TDV0; in the data active means activation above about 4.9%
MITF inh: blocks human microphthalmia-associated transcription factor; O75030; AlphaScreen MITF homodimerization, bead proximity signal; inhibition, % at 2.6 µM; 650,000 tested, 0.91% active; AID 1259374; in the data active means inhibition above about 50%
Target sequence (O75030 whole entry, looked up): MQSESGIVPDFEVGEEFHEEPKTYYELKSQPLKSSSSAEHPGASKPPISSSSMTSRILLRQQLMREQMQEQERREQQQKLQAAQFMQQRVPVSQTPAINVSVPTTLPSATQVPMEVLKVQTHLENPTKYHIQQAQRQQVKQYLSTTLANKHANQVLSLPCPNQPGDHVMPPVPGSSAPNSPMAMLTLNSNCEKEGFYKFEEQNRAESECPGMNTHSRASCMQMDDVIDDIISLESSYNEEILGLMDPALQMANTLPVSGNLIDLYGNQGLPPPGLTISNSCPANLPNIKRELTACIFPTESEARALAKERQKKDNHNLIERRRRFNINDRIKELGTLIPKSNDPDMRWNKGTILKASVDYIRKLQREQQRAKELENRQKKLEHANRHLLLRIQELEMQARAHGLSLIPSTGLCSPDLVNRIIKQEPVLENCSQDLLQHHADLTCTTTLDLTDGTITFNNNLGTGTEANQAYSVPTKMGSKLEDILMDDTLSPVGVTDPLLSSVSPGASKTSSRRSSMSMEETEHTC
MITF confirm: confirmation of human MITF inhibitors | shares compounds with MITF inh | AlphaScreen MITF homodimerization, biotin/His-MITF beads | inhibition, % at 2.6 µM | 4,700 tested, 16% active | AID 1259372;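 active means inhibition above a cutoff derived from the DMSO control wells, cut at about 28% in these data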;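 further: inhibitors lower the bead chemiluminescence by keeping MITF from dimerizing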
AS interf DR: optically interferes with AlphaScreen signal in dose response. shares compounds with MITF inh. 480 tested, 6% active. IC50, µM. AlphaScreen optical interference counterscreen, cell-free. AID 1259373; call rule not given here
AS interf ctr: AlphaScreen optical interference, counter-screen; shares compounds with MITF inh; LysRS AlphaScreen counterscreen, signal interference, triplicate; inhibition, % at 2.6 µM; 4,700 tested, 7.6% active;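 active means inhibition above a cutoff derived from the DMSO control wells, cut at about 30% in these data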
Numbers stand for hits; i = inactive; nt = not tested or not shown.

SMILES	TEAD-YAP block	FBW7 act	GPR151 ag	MITF inh	MITF confirm	AS interf ctr	others
COc1cccc(CNC(=O)c2cc3c(C)nc4ccccc4c3o2)c1	i	i	i	i	nt	nt
Cc1c(-c2ccccc2)c(=O)oc2ccc(O)cc12	i	i	i	80.5	i	i
O=C(Cn1c(=S)[nH]c2ccccc2c1=O)N(CCO)Cc1ccccc1	i	i	i	63	i	i
C/C(N)=C(/C#N)C(=O)COC(=O)Cn1cnc2ccccc2c1=O	i	i	i	i	nt	nt
CCOC(=O)N1CCN(Cc2ccc(O)c3ncccc23)CC1	i	i	i	71	50	97
Cc1cc(NC(=O)CN2CCN(c3ccc(F)cc3)CC2)no1	i	i	i	54	i	i
COc1cccc(/C=N/N(C)C)c1OC	i	i	i	i	nt	nt
CCOc1ccccc1CN1CCC(N2CCC(C)CC2)CC1	i	i	i	70	i	i
CC(=O)c1c(C)oc2ccc(N(C(=O)c3ccc([N+](=O)[O-])cc3)S(=O)(=O)c3ccc(C(C)(C)C)cc3)cc12	i	i	i	i	nt	nt
O=C(O)CN1C(=O)NC2(CCCC2)C1=O	i	i	i	i	nt	nt
CCc1ccccc1NC(=O)c1sc2nc3c(cc2c1N)C(=O)CC(C)(C)C3	i	i	i	i	nt	nt
O=[N+]([O-])c1ccccc1CN1CCN(Cc2ccncc2)CC1	i	i	i	65.2	i	i
Clc1ccc(OCC#CCn2ccnc2)cc1	i	i	i	58.3	i	i
Cc1cc(C)c(OCCOCCN2CCN(C)CC2)c(Cl)c1	i	i	i	67	i	i
O=C1C(=O)N(CCN2CCOCC2)C(c2cccs2)/C1=C(/O)c1ccc(F)cc1 (stereo not drawn)	i	i	i	i	nt	nt
Cc1ccc(C(=O)COC(=O)c2ccc(Br)cn2)cc1	i	i	i	i	nt	nt
COc1cc(/C=C(/C#N)S(=O)(=O)c2ccccc2)ccc1OC(F)F	i	i	i	i	nt	nt
O=C(c1ccco1)N1CCN(Cc2ccc3c(c2)OCO3)CC1	i	i	i	62.1	i	i
COCCn1c(=NC(=O)c2cccc(OC)c2OC)sc2cc(OC)c(OC)cc21	i	i	i	i	nt	nt
COc1cccc(CN2CCN(C3CCCCC3C)CC2)c1OC (stereo not drawn)	i	i	i	86	i	i
Cc1ccc(OCCN2CCC(C)CC2)c([N+](=O)[O-])c1	i	i	i	64.1	i	i
c1ccc2c(c1)CCN(c1nc(NCCN3CCOCC3)c3ncn(-c4ccsc4)c3n1)C2	i	i	i	i	nt	nt
Brc1ccc(OCCCn2ccnc2)cc1	i	i	i	i	nt	nt
CCN(CC(=O)Nc1ccccc1OC)CC(=O)Nc1ccccc1-c1ccccc1	44	i	i	82	i	i
Brc1ccc(-c2nnc3sc(CN4CCOCC4)cn23)cc1	i	i	i	i	nt	nt
SMILES	TEAD-YAP block	FBW7 act	GPR151 ag	MITF inh	MITF confirm	AS interf ctr	others
Cc1ccc(-c2csc(NC(=O)c3cccc(Oc4ccccc4)c3)n2)cc1	i	i	i	i	nt	nt
CC1=NN(c2ccc(Cl)c(C(=O)O)c2)C(=O)/C1=C\c1ccccc1	i	i	i	i	nt	nt
c1ccc(N2CCN(C3CCN(Cc4ccncc4)CC3)CC2)cc1	i	i	i	75	i	i
CC1(C)CC(=O)C2=C(C1)OC(c1ccc(Br)o1)C(C#N)=C2N (stereo not drawn)	i	i	i	i	nt	nt
CCc1ccccc1NC(=O)C(=O)N/N=C/c1ccc(I)cc1	i	i	i	i	nt	nt
CCCc1nc2ccccc2c(NC(=O)CN2CCCC2)c1CC	i	i	i	81	i	i
Cc1cc(Cl)c(OCCOCCN2CCNCC2)c(Cl)c1	i	i	i	90	i	i
C=CCn1c(SCC(=O)c2ccccc2)nc2cc(C(=O)NCc3ccco3)ccc2c1=O	i	i	i	i	nt	nt
CCN(CC)CCNC(=O)c1nn(-c2ccc(OC)cc2OC)c(=O)c2ccccc12	i	i	i	i	nt	nt
CC(C)CN(CC(C)C)S(=O)(=O)Cc1ccccc1	i	i	i	i	nt	nt
CCOC(=O)C1CCN(C(=O)C2CCN(Cc3ccc(OCC)cc3)CC2)CC1	i	i	i	53	i	i
C=CCc1cccc(OC)c1OCCOCCn1ccnc1	i	i	i	54	i	i
O=[N+]([O-])c1cccc(C=Nc2ccc(F)cc2)c1O	i	i	i	i	nt	nt
Cc1ccc(C(=O)CCN(C)C)o1	i	i	i	i	nt	nt
C#CCOc1ccc2c(c1)c(C(=O)OCC)c(C)n2C	i	i	i	i	nt	nt
Clc1ccccc1CN1CCN(C2C3CC4CC(C3)CC2C4)CC1 (stereo not drawn)	i	i	i	75	i	i
Cc1cc(Cl)ccc1N(CC(=O)NCC1CCCO1)S(=O)(=O)c1ccccc1 (stereo not drawn)	i	i	i	73	i	i
COc1ccc(C(OCC(O)CNCCN(C)C)c2ccc(OC)cc2)cc1 (stereo not drawn)	i	i	i	66.7	i	i
Cc1cc(C)nc(SCc2nnc(SCC(=O)Nc3nccs3)o2)n1	i	i	i	72.4	77.0	30.8
CN(C)CC(=O)Nc1ccc2cn[nH]c2c1	i	i	i	i	nt	nt
CCOc1ccc(CN2CCN(Cc3cccnc3)CC2)cc1	i	i	i	55	35	i	AS interf DR=i
Cn1nc(Oc2ccc(-c3ccccc3)cc2)c(=O)n(C)c1=O	i	i	i	80	i	i
Cc1cc(C)c2c(c1)Cc1cc3ccccc3nc1-2	i	i	i	i	nt	nt
Cc1cc(C(=O)NNC(=S)NC(=O)/C=C/c2ccccc2Cl)n[nH]1	i	i	i	72.1	34.4	70.5
Fc1ccccc1N1CCN(Cc2ccccn2)CC1	i	i	i	56	i	i
SMILES	TEAD-YAP block	FBW7 act	GPR151 ag	MITF inh	MITF confirm	AS interf ctr	others
CC(C)(C)c1csc(NC(=O)c2cccc(F)c2)n1	i	i	i	i	nt	nt
COc1cccc(CN2CCN(C3CCCCCC3)CC2)c1OC	i	i	i	71	i	i
O=C(CN1CCN(c2ccccc2F)CC1)NCCC1=CCCCC1	i	i	i	67.6	i	i
Cc1ccccc1Cn1c(CN2CCOCC2)nc2c1c(=O)[nH]c(=O)n2C	i	i	i	i	nt	nt
Cc1cc(Cl)cc(C)c1OCCOCCNC(C)C	i	i	i	51	i	i
c1ccc2c(OCCOCCNCCN3CCOCC3)cccc2c1	i	i	i	52	i	i
O=C1c2c(O)ccc(O)c2C(=O)c2c(O)ccc(O)c21	i	i	i	i	nt	nt
O=C(NCc1cccnc1)c1cc2ccccc2o1	i	i	i	51.5	i	i
CCSc1nnc(NC(=O)/C=C/c2ccc(Cl)cc2)s1	i	i	i	i	nt	nt
COc1cc(OC)c(CN2CCC(N3CCCCC3)CC2)cc1Br	i	i	i	i	nt	nt

Source: PubChem (The Scripps Research Institute Molecular Screening Center)
